Test results taken from article PMC4336329 (PLoS ONE, 2015).
In all, about 310,000 compounds went through this assay and about 14,000 (4.5%) showed an effect of 50% or more. Effects have a minus sign here. The entries come from a sample that favours strong results as a whole.

Target: human ether-à-go-go-related gene (hERG) potassium channel (human, UniProt Q12809)
Assay: primary screen, population patch clamp on CHO cells stably expressing hERG; higher = less effect of the substance
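Also: peak tail current of the secondary pulse compared with the same well before compound.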

Sequence of human ether-à-go-go-related gene (hERG) potassium channel (Q12809 whole entry, looked up): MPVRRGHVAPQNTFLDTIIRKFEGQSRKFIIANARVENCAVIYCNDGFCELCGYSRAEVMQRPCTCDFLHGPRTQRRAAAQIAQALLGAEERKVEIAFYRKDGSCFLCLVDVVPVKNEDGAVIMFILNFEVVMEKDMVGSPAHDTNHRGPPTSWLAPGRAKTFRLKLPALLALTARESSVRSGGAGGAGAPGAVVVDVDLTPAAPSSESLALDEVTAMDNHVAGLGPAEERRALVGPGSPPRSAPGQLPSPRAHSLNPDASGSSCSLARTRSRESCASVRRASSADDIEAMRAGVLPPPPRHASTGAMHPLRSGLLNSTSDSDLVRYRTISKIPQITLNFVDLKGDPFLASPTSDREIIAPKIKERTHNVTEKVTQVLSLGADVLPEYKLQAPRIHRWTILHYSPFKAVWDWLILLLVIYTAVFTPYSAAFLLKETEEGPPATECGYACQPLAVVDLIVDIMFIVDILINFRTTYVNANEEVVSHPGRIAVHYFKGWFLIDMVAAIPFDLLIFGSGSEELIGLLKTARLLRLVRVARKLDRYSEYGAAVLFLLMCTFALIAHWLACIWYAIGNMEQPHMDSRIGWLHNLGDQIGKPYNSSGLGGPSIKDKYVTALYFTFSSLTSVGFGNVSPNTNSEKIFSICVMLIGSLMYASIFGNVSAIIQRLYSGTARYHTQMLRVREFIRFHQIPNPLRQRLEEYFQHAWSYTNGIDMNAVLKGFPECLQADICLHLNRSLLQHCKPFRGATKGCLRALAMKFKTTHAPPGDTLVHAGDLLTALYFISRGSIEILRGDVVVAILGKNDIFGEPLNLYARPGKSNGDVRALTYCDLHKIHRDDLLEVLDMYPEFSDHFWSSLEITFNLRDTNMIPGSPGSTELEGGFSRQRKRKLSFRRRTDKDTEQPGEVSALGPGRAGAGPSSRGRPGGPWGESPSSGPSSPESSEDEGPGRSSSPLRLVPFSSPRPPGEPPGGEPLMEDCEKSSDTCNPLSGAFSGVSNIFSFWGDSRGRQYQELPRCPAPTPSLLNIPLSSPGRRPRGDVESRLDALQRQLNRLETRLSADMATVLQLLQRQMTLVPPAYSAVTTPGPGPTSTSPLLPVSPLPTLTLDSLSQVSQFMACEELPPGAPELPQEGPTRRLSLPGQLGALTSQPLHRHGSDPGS

SMILES | hERG current change (%, negative = inhibition) at 10uM
COc1ccccc1N1CCN(C2CCC(C)CC2)CC1 (stereo not shown) | 4.87%
Cc1ccc(C(c2nnnn2CCc2ccccc2)N2CCSCC2)cc1 (stereo not shown) | -13.5%
CN1CCN(c2nnc(-c3ccc(Cl)cc3)c3ccccc23)CC1 | -45.7%
O=C(CCCN1C(=O)C2CC=CCC2C1=O)Nc1ccccc1F (stereo not shown) | 1.61%
O=C(CN1CCCCCCC1)N/N=C/c1ccc(F)c(F)c1 | -33.7%
Cc1ccc(S(C)(=O)=O)cc1C(=O)N1CC(C(N)=O)Oc2ccccc21 (stereo not shown) | 15.6%
Cc1n[nH]c(=S)n1/N=C/c1ccc(Br)o1 | 12.5%
O=C(NCCCN1CCCC1=O)C1CCN(S(=O)(=O)c2c(Cl)cccc2Cl)CC1 | -0.379%
CCOCCCNCc1cc(Cl)ccc1OCC.Cl | -11.8%
CC1CN(Cc2ccccc2)c2nc3c(c(=O)n(CC(=O)O)c(=O)n3C)n2C1 (stereo not shown) | 18.8%
CCOCCCN=Cc1c(O)n(Cc2ccccc2)c(=O)[nH]c1=O | -4.85%
O=C(NCCNc1ccc2ccccc2c1)c1cccn2c(=O)c3sccc3nc12 | -6.94%
S=C(NCCCc1ccccc1)Nc1ccc(Br)cc1 | 17.9%
Cc1ccc(S(=O)(=O)N2CCCCC2)cc1NC(=O)CSc1ncn[nH]1 | 12%
CCOC(=O)C1CCN(S(=O)(=O)CCNC(=O)c2ccccc2)CC1 | -2.78%
CN(Cc1cn[nH]c1-c1cc2ccccc2o1)CC1CCOCC1 | -66.4%
COc1ccc(N2CCN(CC(O)COC(c3ccc(F)cc3)c3ccc(F)cc3)CC2)cc1.O=C(O)C(=O)O (stereo not shown) | -81.6%
COc1ccccc1/C=C\C=N\NC(=O)CCn1nnc2ccccc21 | -3.44%
CSc1ncc(CN2CCN(C3CCCC3)C(CCO)C2)cn1 (stereo not shown) | -0.478%
Cc1cc(-c2ccc(C)c(S(=O)(=O)N3CCN(c4ccc(F)cc4)CC3)c2)on1 | -8.14%
CN(C)S(=O)(=O)c1cccc(C(=O)Nc2ccccc2N2CCCCC2)c1 | 5.55%
Cc1nc(N)nc(Nc2ccc(Cl)cc2)c1Br | -7.99%
COc1cc(OC)cc(C(=O)Nn2cc(C(=O)N3CCN(C)CC3)c3ccccc3c2=O)c1 | 2.72%
CCc1nn(CC(=O)NCCCN(C)Cc2ccccc2)c(=O)c2cc3sc(C)cc3n12 | -69.9%
O=[N+]([O-])c1ccc(N2CCN(S(=O)(=O)c3ccccc3[N+](=O)[O-])CC2)cc1NCc1cccnc1 | -8.91%
COc1cc(Cl)ccc1NC(=O)COc1ccccc1C(=O)N1CCN(c2ccc(O)cc2)CC1 | -53.9%
Cc1ccc(-c2nn(-c3cccc(F)c3)cc2CNCCc2ccncc2)o1 | -53.6%
CC1(c2ccc(OC(F)F)cc2)NC(=O)N(CC(=O)N2c3ccccc3NC(=O)C2(C)C)C1=O (stereo not shown) | -6.78%

SMILES | hERG current change (%, negative = inhibition) at 10uM
Cc1ccc(CNC(=O)C2CCCN(c3nn4c(=O)cc(C)nc4s3)C2)cc1 (stereo not shown) | -31.1%
Cc1ccc(S(=O)(=O)Nc2c(C)n(C)n(-c3ccccc3)c2=O)cc1C(=O)OC(C)C(=O)N(C)c1ccccc1 (stereo not shown) | -10.5%
Cc1cc(C(=O)N/N=C/c2ccco2)n[nH]1 | 31.6%
COc1ccc(/C=C/CN2CCC(n3nccc3NC(=O)C3CC3)CC2)cc1 | -72.7%
CN1C(C(=O)N2CCc3ccccc3C2)=CC(c2ccc(F)cc2)=NS1(=O)=O | -3.37%
Fc1ccccc1CSc1nnc(-c2cnccn2)n1Cc1ccco1 | -11.2%
N#C/C(=C/c1ccccc1)C(=O)OCC(=O)Nc1ccccc1[N+](=O)[O-] | 8.46%
Cc1ccc(OCCCCn2cnc3ccccc32)c(C)c1.O=C(O)C(=O)O | -20.5%
CC(NC(=O)NNC(N)=S)(C(F)(F)F)C(F)(F)F | 4.68%
COc1cc([C@@H]2c3cc4c(cc3[C@@H](O)[C@H]3COC(=O)[C@H]23)OCO4)cc(OC)c1O[Si](C)(C)C(C)(C)C | 17.8%
CCN(Cc1ccccc1)C(=O)c1oc2ccc(S(=O)(=O)N3CCOCC3)cc2c1C | -6.06%
COc1ccc(N2C(=O)CC(N3CCN(c4ccc(Cl)cc4)CC3)C2=O)cc1 (stereo not shown) | -4.94%
CCOc1ccccc1OCCN1CCC(Cc2ccccc2)CC1.O=C(O)C(=O)O | -67.4%
CC1=Nc2ccccc2NC(=O)C1Sc1nnc(C)s1 (stereo not shown) | -12.6%
Cc1oc2cc3oc(=O)c(CCC(=O)NCCCn4ccnc4)c(C)c3cc2c1C | -41.7%
CCN1CCN(CCCNC(=O)C(=O)c2c(C)[nH]c3ccccc23)CC1 | 3.67%
O=C(NCc1ccncc1)c1ccc(Cl)c(S(=O)(=O)N2CCCCC2)c1 | -22.4%
COc1ccc(CC(NC(C)=O)C(=O)NC2CCN(C(=O)Nc3ccccc3Cl)CC2)cc1OC (stereo not shown) | 12.7%
COc1ccc(N2CCN(CC(O)COc3ccc(C)c(C)c3)CC2)cc1.Cl (stereo not shown) | -43.7%
CN1CCCN(C(=O)COc2cccc(C(F)(F)F)c2)CC1 | -0.603%
C=CCNC(=O)/C(=C\C=C\c1ccccc1)NC(=O)c1ccccc1Cl | -49.7%
COc1cc(OC)cc(C(=O)N2CCN(C(=O)c3ccc(OC)c(OC)c3)CC2)c1 | -14%
CC(Oc1ccccc1)C(=O)N1CCN(c2ccc(N3CCOCC3)nn2)CC1 (stereo not shown) | -3.79%
CNC(=O)c1c(NC(=O)CCS(=O)(=O)c2ccccc2)sc(C)c1C | 0.0126%
O=C(c1ccc(-n2cncn2)c([N+](=O)[O-])c1)N1CCN(S(=O)(=O)c2ccc(F)c(F)c2)CC1 | -72.7%
C/C(=N\NC(=O)CCCOc1ccc(Cl)cc1C)c1ccc(C)o1 | 3.58%
COc1ccc2nc(N(CCN(C)C)C(=O)/C=C/c3cccs3)sc2c1.Cl | -55.1%
